# Screening data from PubChem.
# SARS PLpro yeast: qHTS of Yeast-based Assay for SARS-CoV PLP. S. cerevisiae expressing SARS-CoV PLpro, growth rescue. Potency, µM (series often up to 32.9 µM), inactives show at the highest dose activity, positive = growth rescue, most hits filed as activators. 330,000 compounds, 0.19% hits; calls by dose curve; note: potency is the fitted concentration of half-maximal effect; 0% is about no effect; nearly all actives have a fitted effect of over 55% in size
# FMDV antiviral: High Throughput Screening for Foot and Mouth Disease Virus Antivirals | FMDV antiviral cell-based qHTS | Potency, µM (top dose mostly 57.9 µM), for the others: at the top dose activity change, negative = inhibition, most hits filed as inhibitors | 410,000 compounds, 1.2% hits | AID 1159524, 2015; calls by dose curve; tested in HEK293T cells; note: read-out not given here; potency is the fitted concentration of half-maximal effect; % is set by controls: 0 for no effect and ±100 for the full control effect; nearly all actives have a fitted effect of over 45% in size
# HCMV antiviral: qHTS Assay for inhibitors of the human cytomegalovirus (HCMV). HFF cells, HCMV-luciferase reporter, 72 h; active compounds read low. activity change, negative = inhibition, % at 57.5 µM. 410,000 compounds, 4.5% hits; in the data active = activity change below about -60%; inconclusive = no clear call, values can overlap the other calls; inactive = above about -39%; note: % is set by controls: 0 for no effect and ±100 for the full control effect
#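 After 16 h attachment at 37C, HFF cells received test compound and HCMV-luciferase (1 PFU/cell); reporter luminescence read 72 h later, data normalized against buffer-only and known inhibitor Salinomycin.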
# LASV entry inh: qHTS for Inhibitors of binding or entry into cells for Lassa Virus; Lassa virus pseudotype entry inhibition, cell reporter; Potency, µM (highest dose often 37.9 µM), for the others: at the highest dose activity change, negative = inhibition, actives largely listed as inhibitors; 300,000 compounds, 1.2% hits; AID 540256, 2011; calls by dose curve; tested in HEK293 cells; note: potency is the fitted concentration of half-maximal effect; % is set by controls: 0 for no effect and ±100 for the full control effect; nearly all actives have a fitted effect of over 50% in size
# MARV entry inh: qHTS for inhibitors of binding or entry into cells for Marburg Virus; Marburg virus pseudotyped entry inhibition, cell reporter; Potency, µM (highest dose often 37.8 µM), for the others: at the highest dose activity change, negative = inhibition, hits mostly inhibitors; AID 540276, 2011; 300,000 compounds, 1.8% hits; calls by dose curve; tested in HEK293 cells; note: potency is the fitted concentration of half-maximal effect; % is set by controls: 0 for no effect and ±100 for the full control effect
# HCV inh: qHTS Assay for Inhibitors of Hepatitis C Virus (HCV) | Huh7.5.1 HCVcc-Cre infection, luciferase reporter, 44 h | Potency, µM (top dose mostly 41.8 µM), without a hit: at the top dose activity change, negative = inhibition, usual class: inhibitors | 340,000 compounds, 3.4% hits | AID 651820, 2012; active = well fitted inhibition curve with a large enough effect; inconclusive = small, poorly fitted or top-dose-only effect, or another doubt; inactive = no such curve, though single readings can be large or run the other way; note: potency is the fitted concentration of half-maximal effect; % is set by controls: 0 for no effect and ±100 for the full control effect
#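 After 44 h co-culture of compound, cells and HCVcc-Cre (~0.5 moi), substrate is added for 15 min at room temperature and luciferase measured over 15 sec. Cells were seeded at 1,000/well and pre-cultured 4 h.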
# An asterisk follows results filed as active; ? = inconclusive; nt = no result shown; + = active, no number; ! = not confirmed by another sample; [ ] = dose if it differs, or a comment. Only some compounds are listed: those with a hit (about 8% of all), similar ones and a draw of the others.
SMILES,SARS PLpro yeast,FMDV antiviral,HCMV antiviral,LASV entry inh,MARV entry inh,HCV inh
COCCN1C(=O)NC(c2ccco2)C(C(=O)OC)=C1C (centres undefined),nt,nt,nt,nt,3.0%[14.2 µM],nt
CCCC(=O)OC/C(O)=C(\C#N)c1nc2ccccc2[nH]1,-0.2%,-11.0%,-73.2*,-24.8%,?,25.4%
COc1ccc(-n2ccn(CC(=O)Nc3ccccc3C(F)(F)F)c(=O)c2=O)cc1OC,nt,-1.4%,52.8,-10.2%[46.1 µM],nt,nt
O=C(c1ccc2c(Cl)c3c(nc2c1)CCCC3)N1CCC(N2CCCCC2)CC1,-14.6%,0.0%,-60.3*,?,4.61µM*,?
Cc1ccc(N/C=C/C(=O)c2cccs2)cc1,-1.2%,-50.7%,13.4,nt,nt,-1.6%
CC(C)Oc1nc(-c2ccccc2O)nc2ccccc12,-0.8%,35.7%,-17.3,8.1%,6.8%,12.6µM*
CCCCn1c(CCC)nc([N+](=O)[O-])c1Sc1ccc(Cl)cn1,9.0%,?,-77.3*,?,?,-28.0%
COc1ccc(N2CCN(CCCn3c(=S)[nH]c4ccccc4c3=O)CC2)cc1,0.7%,1.4%,-71.8*,nt,nt,?
COc1cc(-c2noc(-c3ccco3)n2)cc(OC)c1OC,7.1%,13.8%,155.2,-5.7%,-41.2%,12.6µM*
O=C(CCCCn1c(=O)c2ccccc2n(Cc2cccc(F)c2)c1=O)NCc1ccc2c(c1)OCO2,nt,-0.6%,7.6,18.9%[46.1 µM],?,nt
O=C1/C(=C/c2ccccc2Cl)SC(=S)N1CCC(=O)N1CCCCC1CCO (centres undefined),-50.6%,-11.6%,-80.9*,nt,nt,17.7%
NC(=O)c1ncn([C@@H]2O[C@H](CO)[C@@H](O)[C@H]2O)n1,12.7%,-18.9%,103.0,23.1µM*!,?,-23.5%
COC(=O)CC(=O)O[C@H]1C=C[C@@H](NC(=O)OC(C)(C)C)C1,nt,-6.7%,-16.1,nt,nt,31.6µM*
COc1ccc(Cn2c(=O)c3oc4ccccc4c3n(CC(=O)Nc3c(C)cccc3C)c2=O)cc1,nt,-7.9%,-10.2,15.1%[46.1 µM],nt,nt
COc1ccc(-c2cc(C3CCN(CC(O)C(F)(F)F)CC3)[nH]n2)cc1 (centres undefined),0.7%,-1.1%,-17.7,nt,nt,-13.2%
CC(Oc1ccc(Br)cc1)C(=O)N(Cc1nc(-c2ccccc2)no1)C(C)C (centres undefined),nt,?,-70.4*,-16.2%[46.1 µM],?,nt
CN(C)CC(CCC(CN(C)C)C(O)(c1ccccc1)c1ccccc1)C(O)(c1ccccc1)c1ccccc1 (centres undefined),1.5%,-17.0%,-98.3*,?,?,11.2µM*
O=c1c2ccccc2nc(/C=C/c2ccc(Br)cc2)n1CCO,nt,-21.6%,-37.5,?,?,-10.0%
C=CCN=C1S/C(=C\c2ccc(Cl)cc2)C(=O)N1CC=C,0.5%,-19.5%,-84.1*,-8.0%[46.1 µM],0.2%[46.1 µM],-6.1%
CC(C(=O)Nc1ccc(F)cc1Cl)N(C)CCOc1ccccc1 (centres undefined),-2.1%,-22.0%,-61.3*,?,?,-21.2%
COc1ccc(C(=O)NCc2ccc3c(c2)CCN3C(=O)c2cccc(C)c2)cc1OC,nt,-2.9%,10.9,?,nt,nt
Cc1cn(S(=O)(=O)c2ccc(F)c(Cl)c2)cn1,nt,-12.1%,7.1,-17.9%[46.1 µM],-5.7%[46.1 µM],nt
Cc1nn(-c2ccccc2)c(Cl)c1/C=N/Nc1ccc(Cl)c(C(=O)O)c1,4.9%,10µM*,138.5,?,2µM*,8.4%
OC(c1ccc2c(c1)CN(Cc1c[nH]c3ccccc13)CCO2)c1ccccn1 (centres undefined),nt,3.0%,nt,nt,nt,nt
Cc1nnc2c3ccccc3c(-c3ccccc3)nn12,nt,nt,-66.4*,?,?,-2.1%
SMILES,SARS PLpro yeast,FMDV antiviral,HCMV antiviral,LASV entry inh,MARV entry inh,HCV inh
Cc1sc2ncnc(NCc3ccco3)c2c1C,-4.3%,?,-36.1,-11.1%,-26.6%,?
CCN1CCN(Cc2ccc(NC(=O)c3ccc(C)c(NC(=O)c4nccn4C)c3)cc2C(F)(F)F)CC1,1.3%,0.0%,-16.1,nt,nt,-12.5%
CCN1CCN(C(=O)CCCCCn2c(=O)[nH]c3cc(C(=O)OC)ccc3c2=O)CC1,-0.4%,-0.6%,6.7,-2.2%,-1.6%,6.0%
O=C(Nc1ccc2ccccc2c1)c1cc(F)c(F)cc1Cl,0.5%,31.1%,37.2,?,7.08µM*,-29.5%
NS(=O)(=O)c1ccc(CCNC(=O)Cn2c(-c3cccs3)cc3ccccc32)cc1,nt,-21.4%,13.7,6.9%[46.1 µM],nt,nt
CC(C)(C)OC(=O)N(Cc1ccccc1)Cc1ccccc1OCc1cccc(NC(=O)c2ccccc2)c1,nt,-25.2%,-34.5,nt,nt,?
CCc1ccc(NC(=O)N2CCOc3ccc(Cl)cc32)cc1,nt,17.7%,17.5,13.3%[46.1 µM],nt,nt
Cc1onc(-c2ccccc2Cl)c1C(=O)N(Cc1nc(-c2ccccc2)no1)C1CCCCC1,-3.2%,-4.1%,-26.9,?,?,11.2µM*
COc1ccc(/C=C/C(=O)Nc2ccc(N3CCOCC3)cc2)cc1,21.0%,-19.3%,?,16.7%,-6.4%,-22.7%
COc1ccc(-c2nc3cc(C(C)C)ccc3o2)cc1NC(=O)c1ccccc1[N+](=O)[O-],nt,47.8%,-7.6,5.1%[46.1 µM],30.5%[46.1 µM],nt
COc1cc2c3nnc(-c4ccc(F)cc4)c-3cn(Cc3ccccc3F)c2cc1OC,1.9%,?,-89.4*,?,?,?
CCOC(=O)N1CCN(C(=O)C(NC(=O)c2ccc(C(C)(C)C)cc2)C(C)C)CC1 (centres undefined),0.5%,-27.8%,-61.7*,nt,nt,?
COc1ccc(-c2c(C)nn3c4c(cnc23)C(=O)CC(c2ccc(C)cc2)C4)cc1 (centres undefined),nt,-0.1%,8.8,-0.4%[46.1 µM],?,nt
Cc1ccccc1-n1c(O)c(C=Nc2ccc3c(c2)OCO3)c(=O)[nH]c1=O,-17.6%,-14.9%,4.5,8.2%,15.1%,18.6%
CCN1CCN(c2cc3c(cc2F)c(=O)c(S(=O)(=O)c2cc(C)cc(C)c2)cn3CC)CC1,nt,6.1%,-2.4,4.4%[46.1 µM],nt,nt
O=C(NCCc1ccccc1)c1cc(S(=O)(=O)N2CCCC2)ccc1F,-2.1%,22.5%,+,nt,nt,-26.9%
Cc1ccc2c(c1)-c1c(cnn1CC(=O)N1CCN(c3cccc(C(F)(F)F)c3)CC1)CO2,nt,?,-6.0,nt,-11.3%[46.1 µM],nt
CC(=O)Nc1cccc(-c2csc(Nc3ccc(C)cn3)n2)c1,-36.9%,-33.3%,8.9,1.78µM*,?,?
CC(=NNc1nc2ccccc2o1)c1ncccn1,nt,-3.7%,-76.8*,0.891µM*,0.398µM*,3.55µM*
CCCc1oc2ccc(NS(=O)(=O)c3ccc(OC)cc3)cc2c1C(=O)OCC,nt,23.2%,-82.8*,1µM*,nt,nt
CCOc1cc(CNC(CC)CO)ccc1OCC(=O)Nc1cccc(C(F)(F)F)c1 (centres undefined),-0.6%,-23.6%,-36.7,nt,nt,1.12µM*
Cc1ccc(N2C(=O)[C@@H]3[C@H](C2=O)C2CCCN2[C@@H]3C(=O)c2ccccc2)cc1 (some centres undefined),-1.0%,0.0%,?,0.9%,-50.7%,?
O=C(N/N=C/c1ccc(OC(=O)c2ccccc2Cl)cc1)c1ccccn1,-0.2%,30.6%,nt,?,?,10.5%
